{"source": "the supplement of paper PMC10338343", "note": "± gives the standard deviation.", "data": [{"tested_on": "EfPiwi piRISC loaded with L1MC piRNA (26 nt)", "test": "pre-steady-state target cleavage rate (min^-1); auxiliary factor: 500 nM Ephydatia muelleri Gtsf1; guide: L1MC piRNA 5'p-UAACUAAAUACUAUGCAAGCUGUAGG; MIWI and MILI are mouse PIWI proteins and EfPiwi is from a freshwater sponge; tags in brackets are library labels; higher = faster piRNA-guided slicing of the target", "outline": "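Active affinity-purified piRISC carrying one synthetic guide (1 nM) was mixed with a transcribed, DNA-blocked target RNA library […] in HEPES–potassium acetate buffer at 33 °C for 0–8 or 0–960 min, with or without 500 nM GTSF1 partner protein. Uncleaved targets were then sequenced and normalised to depth and to weakly complementary targets. Three trials were pooled, and k3 was capped at 0.0001 min^-1. A burst-and-steady-state fit was applied to obtain the pre-steady-state cleavage rate.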", "values": [{"sequence": "UCCUGGAUGUCGAACGUAUGUAUUUUGUUA", "pre-steady-state target cleavage rate": "< 0.0001"}, {"sequence": "UCCUGGUACAGCCUGCAUAGUAUUUAGUUA", "pre-steady-state target cleavage rate": "0.00984 ± 0.0036"}, {"sequence": "UCCUGCUACAGCUUGCAUAGUAUUGUAGUUA", "pre-steady-state target cleavage rate": "0.00279 ± 0.0016"}, {"sequence": "UCCUCCUACACCUUGCUUAGUAUUUAGUUA", "pre-steady-state target cleavage rate": "0.00914 ± 0.0039"}, {"sequence": "UCCUGGUACAGCUUCCAUAGUAUUUAGUUA", "pre-steady-state target cleavage rate": "0.00258 ± 0.0017"}, {"sequence": "UCCUGCUAGAGCUUGGAUAGUAUUUAGUUA", "pre-steady-state target cleavage rate": "0.00499 ± 0.0016"}, {"sequence": "UCCUCCUACACCUUGCAUAGUAUUUUGUUA", "pre-steady-state target cleavage rate": "0.00451 ± 0.0027"}, {"sequence": "UCCUCCUACAGCUUGGAUAGUAUUUUCAAA", "pre-steady-state target cleavage rate": "0.00297 ± 0.0022"}, {"sequence": "UCCUGGUACAGCUUGCAAAGUAAUUAGUUA", "pre-steady-state target cleavage rate": "0.00305 ± 0.0021"}, {"sequence": "UCCUGGAUGUCCUUAGCAUAGUAUUUAGUUA", "pre-steady-state target cleavage rate": "0.00479 ± 0.003"}, {"sequence": "UCCUGGAUGUCGUUCCAUAGUAAUUAGUUA", "pre-steady-state target cleavage rate": "< 0.0001"}, {"sequence": "UCCUGCUACAGCUUGCAUAGUUAUUAGAAA", "pre-steady-state target cleavage rate": "0.00309 ± 0.0025"}, {"sequence": "UCCUGCUACAGGCUUGCAUAGUAUUUAGUUA", "pre-steady-state target cleavage rate": "0.00977 ± 0.0027"}, {"sequence": "UCCUGCUUCAGCUUGCAUAGUAUUUACUUA", "pre-steady-state target cleavage rate": "0.00411 ± 0.0037"}, {"sequence": "UCCUGCUACAGCUUGCAUAGUAUUUUCAUA", "pre-steady-state target cleavage rate": "0.00529 ± 0.0027"}, {"sequence": "UCCUGGAUGUCCUUGCAUAGUACUUAGUUA", "pre-steady-state target cleavage rate": "0.00586 ± 0.0027"}, {"sequence": "UCCUGCUACACCUUGCAUAGUAUUUAGUAA", "pre-steady-state target cleavage rate": "0.00559 ± 0.0032"}, {"sequence": "UCCUGGAUGUCGAACGUAUGUAUUUAGAUUA", "pre-steady-state target cleavage rate": "< 0.0001"}, {"sequence": "UCCUCCUACAGCUUGCAUAGUAUUUGAGUUA", "pre-steady-state target cleavage rate": "0.00541 ± 0.0025"}, {"sequence": "UCCUGGAUGUCGAACGACAGUAUUUAGUUA", "pre-steady-state target cleavage rate": "< 0.0001"}, {"sequence": "UCCUGGAUGUCGAACCAUAGUAUUAAGUUA", "pre-steady-state target cleavage rate": "< 0.0001"}, {"sequence": "UCCUCCUACAGCUUGCAUUGUAUUUUGUUA", "pre-steady-state target cleavage rate": "0.00442 ± 0.0027"}, {"sequence": "UCCUGGAUCAUGCUUGCAUAGUAUUUAGUUA", "pre-steady-state target cleavage rate": "0.0911 ± 0.025"}, {"sequence": "UCCUGCUUCAGCAUGCAUAGUAUUUAGUUA", "pre-steady-state target cleavage rate": "0.0186 ± 0.0047"}, {"sequence": "UCCUGGAACAGGUUGCAUAGUAAUUAGUUA", "pre-steady-state target cleavage rate": "0.0061 ± 0.0024"}, {"sequence": "UCCUGGAACCGCUUGCAUAGUAUUUAGUUA", "pre-steady-state target cleavage rate": "0.0172 ± 0.0054"}, {"sequence": "UCCUCCUACAGCUUGCAGAGUAUUUAGUUA", "pre-steady-state target cleavage rate": "0.0095 ± 0.0025"}, {"sequence": "UCCUCCUACAGCUAGCAUUGUAUUUAGUUA", "pre-steady-state target cleavage rate": "0.0127 ± 0.0042"}, {"sequence": "UCCUGGAACAGCUUGCAUAGUAUUAAGAUA", "pre-steady-state target cleavage rate": "0.00257 ± 0.0022"}, {"sequence": "UCCUGCUACAGUUUGCAUAGUAUUUAGUUA", "pre-steady-state target cleavage rate": "0.0365 ± 0.011"}, {"sequence": "UCCUGGAUGUCGAACCAAAGUAUUUAGUUA", "pre-steady-state target cleavage rate": "< 0.0001"}, {"sequence": "UCCUGGAACAGCUUGCUUAGUAUUUAGUAA", "pre-steady-state target cleavage rate": "0.00393 ± 0.0022"}, {"sequence": "UCCUGGAUGUCGAACCAUUGAAUUUAGUUA", "pre-steady-state target cleavage rate": "< 0.0001"}, {"sequence": "UCCUGCUACAGCUUGCAAAGUUUUUAGUUA", "pre-steady-state target cleavage rate": "0.00207 ± 0.002"}, {"sequence": "UCCUGGAUCAGGUUGCAUAGAAUUUAGUUA", "pre-steady-state target cleavage rate": "0.00305 ± 0.0023"}, {"sequence": "UCCUGGAUGAGCUUCCAUAGUAUUUAGAAA", "pre-steady-state target cleavage rate": "0.00248 ± 0.0019"}, {"sequence": "UCCUGGAUGUCGAACGUUACAAUUUAGUUA", "pre-steady-state target cleavage rate": "< 0.0001"}, {"sequence": "UCCUGGUAGAGCUUGCAUAGUAUUUAGUUA", "pre-steady-state target cleavage rate": "0.0138 ± 0.0044"}, {"sequence": "UCCUGCUACAGCUUGCAUAGUAAUUAGAUA", "pre-steady-state target cleavage rate": "0.00345 ± 0.0018"}]}]}
